Laboratory results published in PubChem BioAssay (EPA / NIEHS).
Where “and” joins values, the source holds several entries; their conditions need not be identical. Equal values may be shown once. A structure can be active in one record and inactive in another. Calls of active or inactive are those of the source. How the source made its calls: active means hit-call score of the fitted dose curve at least 0.9, where 1 is the maximum; inactive means score below 0.9.

These molecules were tested on Urokinase-type plasminogen activator receptor (uPAR), PLAUR (gene 5329) (assay: BSK_4H_uPAR: BioMAP Diversity Plus: 4H Assay for Urokinase-type plasminogen activator receptor (uPAR) Biomarker Activity (AID 2283030)). Conditions: primary human endothelial cells (HUVEC); actives raise or lower the signal.
Experimental: BSK_4H is a cell-based, multiplexed-readout assay that uses umbilical vein endothelium, a human vascular primary cell, with measurements taken at 24 hours after chemical dosing in a 96-well plate.BSK_4HAR is an assay component measured in the BSK_4H assay. It measures uPAR antibody related to regulation of gene expression using ELISA technology.Data from the assay component BSK_4HAR was analyzed into 1 assay endpoint. This assay endpoint, BSK_4HAR, was analyzed with bidirectional fitting relative to DMSO as the negative control and baseline of activity. Using a type of binding reporter, gain or loss-of-signal activity can be used to understand changes in the signaling as they relate to the gene PLAUR. Furthermore, this assay endpoint can be referred to as a primary readout, because this assay has produced multiple assay endpoints where this one serves a signaling function. To generalize the intended target to other relatable targets, this assay endpoint is annotated to the cytokine intended target family, where the subfamily is plasmogen activator.
The levels of cell surface (or secreted, indicated by the prefix "s") biomarker endpoints were measured by ELISA. Overt cytotoxicity to cells in confluent adherent cultures (all systems other than the BT system) was assessed by measuring total protein levels using sulforhodamine B (SRB) staining in parallel cultures at the time of biomarker measurements, indicated as SRB endpoints. For proliferation assays for adherent cell types, individual cell types are cultured at sub-confluence and relative cell numbers quantified by SRB staining at time points optimized for each system (48 h: 3C and CASM3C systems; 72 h: BT and HDF3CGF systems; 96 h: SAg system). SRB was performed by staining cells with 0.1% SRB after fixation with 10% TCA and reading wells at 560 nm.Viability and proliferation of PBMC (T cells) was quantified by Alamar Blue reduction for the SAg and BT systems. For PBMC viability (referred to as PBMC Cytotoxicity within the assay endpoint names), cells were plated (75,000/well in a 96-well plate) and then chemical samples added for 1 h before addition of activators, SEB and TSST-1 (20 ng/mL final concentration each). Cells were incubated for 90 h. Then, Alamar Blue (20 uL/well) (Invitrogen, Cat DAL1100) was added for 6 h, and the plates were read with a fluorescence microplate reader at 546/580 nm (excitation/emission). For PBMC proliferation, cells were plated and activated as above but incubated for only 16 h prior to addition of Alamar Blue. Plates were read after 6 h.
With `OCC(F)(F)C(F)(F)C(F)(F)C(F)(F)C(F)(F)C(F)(F)C(F)(F)C(F)(F)CO` the outcome was “inactive”. For `Cc1ccc(S(=O)(=O)C(I)I)cc1`, the AC50 was 2.2 µM (active). For `O=C(O)C(F)(F)OC(F)(F)C(F)(F)OC(F)(F)C(F)(F)OC(F)(F)F`, the outcome was “inactive”. `NC(O)(C(F)(F)F)C(F)(F)F` was tested, and the outcome was “inactive”. With `OCC(O)CC(F)(F)C(F)(F)C(F)(F)C(F)(F)F` (stereo not given) the outcome was “inactive”. `NC(=O)C(F)(F)C(F)(F)C(F)(F)C(F)(F)C(F)(F)C(F)(F)C(F)(F)F` was tested, and the outcome was “inactive”. With `OCCCC(F)(F)C(F)(F)C(F)(F)C(F)(F)C(F)(F)C(F)(F)C(F)(F)C(F)(F)F` the AC50 was 31 µM (active) and 43.6 µM (active). `OCC(F)(F)C(F)(F)C(F)(F)C(F)(F)C(F)(F)C(F)(F)CO` was tested, and the outcome was “inactive”. For `C=CC(=O)OCC(F)(F)C(F)(F)C(F)(F)COC(=O)C=C`, the AC50 was 49.9 µM (active) and 758 nM (active). With `NC(=O)C(F)(F)C(F)(F)C(F)(F)F` the outcome was “inactive”. `O=C1C=CC(=O)N1c1ccc(Cc2ccc(N3C(=O)C=CC3=O)cc2)cc1` was tested, and the AC50 was 9.9 µM (active). For `FC(F)(F)C(F)(F)C(F)(F)CC1CO1` (stereo not given), the outcome was “inactive”. `OCC(O)CC(F)(F)C(F)(F)C(F)(F)C(F)(F)C(F)(F)C(F)(F)C(F)(F)C(F)(F)F` (stereo not given) was tested, and the outcome was “inactive”. `O=C(O)C(F)(F)C(F)(F)C(F)(F)OC(F)(C(F)(F)F)C(F)(F)F` was tested, and the outcome was “inactive”. With `O=S(=O)(OCC(F)(F)F)C(F)(F)C(F)(F)C(F)(F)C(F)(F)F` the outcome was “inactive”. `O=C(c1ccccc1)c1ccc(O)cc1O` was tested, and the outcome was “inactive”. `CCN=C1C=CC(=C(c2ccc(N(CC)CC)cc2)c2ccc(N(CC)CC)cc2)c2ccccc21` was tested, and the AC50 was 4.99 µM (active) and 2.26 µM (active). `CCOC(=O)CC(=O)C(F)(F)C(F)(F)F` was tested, and the AC50 was 15.1 µM (active) and the outcome was “inactive”. In the case of `O=C(Cl)C(F)(F)C(F)(F)C(F)(F)C(F)(F)C(F)(F)C(F)(F)C(F)(F)F`, the outcome is reported as “inactive”. `CN(C(=O)C(F)(F)C(F)(F)C(F)(F)F)[Si](C)(C)C` was tested, and the outcome was “inactive”. With `O=C=NCc1cccc(CN=C=O)c1` the outcome was “inactive”. With `OC(O)C(F)(F)C(F)(F)F` the outcome was “inactive”. For `NS(=O)(=O)C(F)(F)C(F)(F)C(F)(F)C(F)(F)C(F)(F)C(F)(F)F`, the outcome was “inactive”. For `NC(=O)C(F)(F)C(F)(F)C(F)(F)C(F)(F)C(N)=O`, the outcome was “inactive”. `CCN(CC)c1ccc2c(c1)Oc1cc(N(CC)CC)ccc1C21OC(=O)c2ccccc21` was tested, and the outcome was “inactive”. `Brc1nc2ccccc2s1` was tested, and the outcome was “inactive”. In the case of `C=CC(=O)OCC(F)(F)C(F)(F)C(F)(F)C(F)(F)C(F)(F)C(F)(F)C(F)(F)C(F)F`, the outcome is reported as “inactive”. In the case of `CC1=CC2C3C=CC(C3)C2C1C` (stereo not given), the outcome is reported as “inactive”. `C[C@]12CC[C@H]3C(=CCc4cc(O)ccc43)[C@@H]1CCC2=O` was tested, and the outcome was “inactive”. In the case of `CNS(=O)(=O)C(F)(F)C(F)(F)C(F)(F)C(F)(F)C(F)(F)C(F)(F)C(F)(F)C(F)(F)F`, the outcome is reported as “inactive”. `C=C(C)C(=O)OCC(F)(F)C(F)(F)C(F)(F)C(F)F` was tested, and the outcome was “inactive”. For `O=C(O)CCC(F)(F)C(F)(F)C(F)(F)F`, the outcome was “inactive”. For `C[Si](Cl)(Cl)CCC(F)(F)C(F)(F)C(F)(F)C(F)(F)C(F)(F)C(F)(F)F`, the outcome was “inactive” and the AC50 was 0.0248 µM (active). With `CCOC(C=C(C)CCC=C(C)C)OCC` the AC50 was 35.2 µM (active). `O=C=Nc1cccc2c(N=C=O)cccc12` was tested, and the outcome was “inactive”. With `O=S(=O)(O)CCC(F)(F)C(F)(F)C(F)(F)C(F)(F)F` the outcome was “inactive”. `Cc1cnccn1` was tested, and the outcome was “inactive”. In the case of `Cc1cc(O)c(C(C)(C)C)cc1C(C)(C)C`, the AC50 is reported as 3.28 µM (active).
